High-throughput results deposited in PubChem BioAssay by National Center for Advancing Translational Sciences (NCATS).
In the library only some 6% were active in any assay of this set; here they are far more common.
D1 antag = Antagonist of Human D 1 Dopamine Receptor: qHTS; D(1A) dopamine receptor (Homo sapiens), P21728; HEK293 TREx D1 cells, calcium flux, dopamine EC80; active compounds read low; activity change, negative = inhibition, % at 10 µM; hit rate 3.2% among 360,000; AID 504652, 2011; in the data active = activity change below about -30%; also: % is scaled to controls: 0 for no effect and ±100 for the full control effect
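Antagonism measured as reduced calcium response to an EC80 dopamine addition following 180 s compound pre-read; cells were inducible HEK293 Trex D1 plated overnight at 30 C, read kinetically at 1 cycle/sec.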
D1 potentiator = Potentiators of Human D1 Dopamine Receptor: qHTS. D(1A) dopamine receptor (Homo sapiens), P21728. HEK293 TREx D1 cells, calcium flux, dopamine EC20 potentiation. potentiation, % at 10 µM. hit rate 0.036% among 360,000; in the data active = potentiation above about 30%; also: 0% is about no effect
D3 antag = qHTS of D3 Dopamine Receptor Antagonist: qHTS; D3R cells, DiscoveRx beta-arrestin luminescence, antagonist mode; active compounds read low; hit rate 2.5% among 360,000; max response, negative = inhibition, %; AID 652054, 2013; D(3) dopamine receptor (Homo sapiens), P35462; in the data active = max response below about -50%; inconclusive = no clear call, values can overlap the other calls; also: % is scaled to controls: 0 for no effect and ±100 for the full control effect
Target sequence (P35462 whole entry, looked up): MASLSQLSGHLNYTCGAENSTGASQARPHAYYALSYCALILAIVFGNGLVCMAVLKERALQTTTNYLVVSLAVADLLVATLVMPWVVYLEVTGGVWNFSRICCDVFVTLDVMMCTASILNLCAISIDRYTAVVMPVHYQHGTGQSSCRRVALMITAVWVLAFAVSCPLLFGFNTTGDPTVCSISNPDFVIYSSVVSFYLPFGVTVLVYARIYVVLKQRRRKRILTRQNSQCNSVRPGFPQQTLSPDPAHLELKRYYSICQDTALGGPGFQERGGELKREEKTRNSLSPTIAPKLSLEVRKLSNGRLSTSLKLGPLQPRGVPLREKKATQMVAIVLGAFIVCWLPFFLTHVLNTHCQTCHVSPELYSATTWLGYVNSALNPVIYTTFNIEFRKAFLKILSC
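Cells plated overnight at 1500 cells/well, then exposed to library compounds with dopamine controls for 90 minutes at 37 degrees C. DiscoveRx reagent added for 30–60 minutes at room temperature; luminescence read, quantitative HTS format.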
D3 ag = qHTS of D3 Dopamine Receptor Agonist: qHTS; hit rate 0.58% among 410,000; D3R DiscoveRx beta-arrestin cells, luminescence, 90 min; max activation, %; D(3) dopamine receptor (Homo sapiens), P35462; in the data active = max activation above about 30%; also: 0% is about no effect
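Agonist mode: compounds and dopamine controls were applied to plated cells for 90 min at 37 degrees C after an overnight attachment at 1500 cells/well. Luminescent read-out followed 30 - 60 minutes at room temperature with DiscoveRx detection reagent.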
D1 agonist = Allosteric Agonists of the Human D1 Dopamine Receptor: qHTS. D(1A) dopamine receptor (Homo sapiens), P21728. HEK293 T-REx D1 cells, calcium flux, agonist mode. activation, % at 2 µM. hit rate 1% among 360,000. AID 504660, 2011; in the data active = activation above about 30%; also: 0% is about no effect
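Agonism was scored from calcium flux recorded over 180 s (1 read/s) after pintool compound addition, following a 10-cycle baseline. Cells were inducible force-coupled HEK293 TREx D1, plated overnight at 30 C and loaded with no-wash calcium dye.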
* = called active by the depositor; ? = inconclusive; . = not tested or not shown; ! = not active in a repeat.

SMILES	D1 antag	D1 potentiator	D3 antag	D3 ag	D1 agonist
CN(C)CCNC(=O)C(=O)Nc1ccc2c(c1)N(S(=O)(=O)c1cccs1)CCC2	-6	-1	0	2	56*
CCN(CC)CC(=O)N1c2ccccc2Sc2ccc(Cl)cc21	19	-5	?	-8	2
CCN(CC)S(=O)(=O)c1ccc(NC(=O)c2ccc(N(C)S(C)(=O)=O)cc2)cc1	-36*	-12	1	3	8
Cc1ccc(C(=O)c2c3ccccc3[n+]([O-])n2CCC(N)=O)cc1	9	-4	26	4	-1
Cc1ccc(S(=O)(=O)/N=C2\C=C(Nc3cccc(C(=O)O)c3)C(=O)c3ccccc32)cc1	7	-7	?	-24	3
COC(C)=O	.	.	.	6	.
CC1CCN(c2c(NCC3CCC(C(=O)NCc4ccccc4)CC3)c(=O)c2=O)CC1 (configuration not stated)	23	2	-61*	1	-3
C=C[C@]1(C)C[C@@H](OC(=O)CSC(C)(C)CNC(=O)[C@H](N)C(C)C)[C@]2(C)[C@H](C)CC[C@]3(CCC(=O)[C@H]32)[C@@H](C)[C@@H]1O	.	.	.	-2	.
Clc1cccc(Cl)c1CSc1nnc(-c2ccncc2)s1	-16	13	18	8	144*
COc1cccc(-n2nnc(S(=O)(=O)c3ccc(C)cc3)c2N)c1	-36*	1	20	3	14
COc1ccccc1CNC(=O)c1ccc(-c2nc(CN3CCc4ccccc43)c(C)o2)cc1	-4	-2	.	-15	1
CCOC(=O)c1cccc(NC(=O)c2cc3sccc3n2C)c1	-32*	-7	39	6	2
COc1ccc2cc3cc(C(=O)NCCCN4CCc5ccccc5C4)sc3nc2c1	2	-3	-65*	-11	1
CCCOc1cccc(-c2cc(C(=O)N/N=C/c3ccccn3)c3ccccc3n2)c1	13	-2	?	-27	1
Cc1oc2c(c1C(=O)NCc1cccnc1)C(=O)c1ccccc1C2=O	-3	-8	-72*	-7	0
CC(C)(C)C1CCC(OCC(O)CN2CCN(Cc3ccccc3)CC2)CC1 (configuration not stated)	-2	6	?	-7	8
COC1=CC(=O)c2nc(Cl)ccc2C1=O	.	.	-75*	-12	.
CN(C)c1ccc(/C=C(\C#N)C(=O)NCc2ccco2)cc1	-3	-8	.	.	35*
COc1ccccc1C1c2[nH]c3ccccc3c2CCN1Cc1cnc(C)s1 (configuration not stated)	2	2	72	2	1
CCOC(=O)CNC(=O)Nc1cc(C(=O)NCc2ccc(C(C)C)cc2)ccc1N1CCCC1	0	-1	.	-5	2
Cc1cc(N2CCN(C)CC2)nc2ccc(NC(=O)c3ccccc3F)cc12	-42*!	-4	9	4	0
Cc1ccc(Cn2nc(C)c(NC(=O)CSc3nc4c(c(C(F)(F)F)n3)CCc3ccccc3-4)c2C)cc1	-86*	-11	6	-6	0
Cc1cccc(Cn2c(CNS(=O)(=O)c3ccc4c(c3)CCCC4)nc3cccnc32)c1	19	0	.	13	4
Cn1cc(S(=O)(=O)N2CCc3ccccc32)cc1C(=O)Nc1ccc(Cl)cc1	-37*	-2	28	1	7
FCCCOc1ccc(/C=N/OCc2ccc(Cl)cc2)cc1	-19	-8	14	0	7
SMILES	D1 antag	D1 potentiator	D3 antag	D3 ag	D1 agonist
COc1ccc2oc(-c3ccncc3)cc(=O)c2c1	.	.	0	3	.
Cc1n[nH]c(C)c1Sc1ccccc1[N+](=O)[O-]	11	-4	13	2	2
O=C1Nc2ccc(F)cc2C12Nc1ccccc1-c1nnc(SCc3ccccc3)nc1O2 (configuration not stated)	.	.	-81*	-37	.
CCOC(=O)C(Cc1ccccc1)NS(=O)(=O)c1ccc(NC(C)=O)cc1 (configuration not stated)	-31*	-4	-22	1	1
CC(=O)Nc1ccc(C(=O)Nc2ccc(S(=O)(=O)N3CCOCC3)cc2)cc1	-2	-8	3	1	2
CCOC(=O)C1CCN(S(=O)(=O)c2cc3c4c(c2)CC(=O)N4CCC3)CC1	.	1	.	-3	-1
OC(COc1ccc(Cl)c2ccccc12)CN1CCN(c2ccccn2)CC1 (configuration not stated)	-20	-1	5	72*	5
O=S(=O)(c1ccc(Cl)cc1)c1snnc1-c1ccccc1	-19	-3	-64*	-10	7
COc1ccccc1-c1cc2nc(-c3ccccc3)cc(N3CCN(C(=O)c4ccco4)CC3)n2n1	.	.	62	39*	.
O=C(CCSCc1cccc(Cl)c1)NCc1ccc(F)cc1Cl	0	3	.	8	10
COc1cccc(N2CC(NC(=O)C(=O)c3c[nH]c4ccccc34)CC2=O)c1 (configuration not stated)	-35*	-3	8	0	2
CCn1c(=O)n(-c2ccc(C)c(F)c2)c(=O)c2sc3ccccc3c21	-1	-2	.	0	1
COC(=O)c1c(-c2cc(OC)cc(OC)c2)sc2ccc(OC)cc12	.	.	10	62*	.
CSCC[C@H](NC(=O)c1cccc([N+](=O)[O-])c1C)c1nc2ccccc2[nH]1	-3	-5	?	-9	0
COc1ccccc1C(NC(=O)C1CCN(CCOc2ccc(Cl)cc2Cl)CC1)c1ccccn1 (configuration not stated)	.	.	?	-13	.
COc1ccc([C@H]2CC(=O)C=C(c3ccc(C)c(F)c3)C2)cc1	-29	-2	?	-2	56*
COc1ccc(-c2noc(CCC(=O)N3CCN(c4ccccc4C(F)(F)F)CC3)n2)cc1	.	.	117	31*	.
CC(=O)Nc1ccc(OCC(O)CN2CCN(c3cc(Cl)ccc3C)CC2)cc1 (configuration not stated)	3	-8	-10	-58	18
CC(C)Cn1c(N)c(C(=O)CSc2ccc3c(c2)OCCO3)c(=O)n(C)c1=O	-33*	-7	24	16	24
O=C(Nc1cccc(OC(F)(F)F)c1)C1Cc2c(-c3ccc4c(c3)OCO4)ccnc2O1 (configuration not stated)	.	.	-55*	-9	.
COc1ccc(C(=O)Nc2ccc(-c3cc(C(F)(F)F)nn3-c3ccccc3)cc2)cc1OC	-12	1	.	59*	8
CCOc1ccc(CNC(=O)CN2C(=O)C3CCCCN3c3ccc(C(=O)N4CCCC4)cc32)cc1 (configuration not stated)	4	-3	.	-14	0
O=C(NC(=S)NC1CCN(Cc2ccccc2)CC1)c1ccc(F)cc1	2	5	?	-13	-2
COc1ccc(-c2nn(C)c3sc(C(=O)N4CCN(c5cccc(C)c5C)CC4)cc23)cc1OC	-9	3	.	2	0
